Data as given in PubChem BioAssay.
“And” between values parts separate entries of the source, which are not always exact repeats. Identical values can stand only once. The source made the active and inactive calls. No rule for the calls is given here.

Assay: inhibitors of hydroxyurea-induced Chk1 phosphorylation, primary screen, imaging, HeLa, phospho-Chk1 nuclear intensity (AID 1187); also: test concentration not given here
Details: hydroxyurea-induced phospho-Chk1 immunofluorescence imaging, higher = more signal
In the case of `C=CCN(C(=O)C1N(CCOCCO)C(=O)C2C(C(=O)O)C3C=CC21O3)C(C)(C)C` (stereo not given), the z-score is reported as -0.47 (inactive) and 0.312 (inactive).
In the case of `C=CC[C@H](O)c1ccc(OCCO)cc1`, the z-score is reported as 0.313 (inactive) and 0.469 (inactive).
For `CC(C)N1CC=CC23O[C@@H]4C=CCCOC(=O)C4[C@H]2C(=O)N(C(C)CO)[C@@H]3C1=O` (stereo not given in full), the z-score was -0.309 (inactive) and -0.538 (inactive).
For `C=CCN(Cc1ccccc1)C(=O)C1N(CCCCCCO)C(=O)C2C(C(=O)O)C3C=CC21O3` (stereo not given), the z-score was 0.798 (inactive) and 0.751 (inactive).
For `C=C[C@H](C)[C@@H](O)c1ccc(OCCO)cc1`, the z-score was 0.121 (inactive) and -0.859 (inactive).
For `CC(CO)N1C(=O)[C@@H]2C3C(=O)OCCC=C[C@H]3OC23C=CCN(Cn2nnc4ccccc42)C(=O)[C@@H]13` (stereo not given in full), the z-score was 0.336 (inactive) and 0.749 (inactive).
In the case of `C=CCN(C(=O)C1N(C(C)(C)CO)C(=O)C2C(C(=O)O)C3C=CC21O3)C(C)(C)C` (stereo not given), the z-score is reported as -0.112 (inactive) and 0.674 (inactive).
In the case of `CCOC(=O)C[C@H]1[C@H](OC(=O)c2ccccc2-c2ccccc2)[C@@H](NC(=O)Cc2ccc(OC)cc2)c2cc(OCCCO)ccc2N1C(=O)c1ccc2ccccc2n1`, the z-score is reported as 0.0414 (inactive) and -0.162 (inactive).
In the case of `C=CCN(CCCCC)C(=O)C1N(c2ccc(CCO)cc2)C(=O)C2C(C(=O)O)C3C=CC21O3` (stereo not given), the z-score is reported as 0.0364 (inactive) and 0.181 (inactive).
With `C=CCN(CCCC)C(=O)C1N(c2ccc(CCO)cc2)C(=O)C2C(C(=O)O)C3C=CC21O3` (stereo not given) the z-score was -0.173 (inactive) and -0.502 (inactive).
